Reference: PubChem BioAssay (NCATS)
A number with no mark means an inactive call. Results filed as inconclusive are left out. A call without a number means that no potency is given here. Active and inactive are the calls of the source. Calls follow the shape of the dose curve; as a rule, active = well fitted curve in the direction sought with a large enough effect; inconclusive = small, poorly fitted or top-dose-only effect, or another doubt; inactive = no such curve, though single readings can be large; an effect the other way counts as inactive or inconclusive. Where a SMILES comes first, the peptide text is derived from it. [ ]: non-standard residue; d: D form. ξ: configuration not given here. ξPhe(βξ-Me) = CC(c1ccccc1)C(N)C(=O)O; GABA = NCCCC(=O)O

Legend:
[1] = target: Glutathione peroxidase 1 (Homo sapiens) (UniProt P07203); experiment: Primary qHTS Assay for Inhibitors of Recombinant Selenoprotein Glutathione Peroxidase 1 (GPX1) (AID 1845191); also: nearly all actives have a fitted effect of over 65% in size
Sequence of Glutathione peroxidase 1 (Homo sapiens) (P07203 whole entry, looked up): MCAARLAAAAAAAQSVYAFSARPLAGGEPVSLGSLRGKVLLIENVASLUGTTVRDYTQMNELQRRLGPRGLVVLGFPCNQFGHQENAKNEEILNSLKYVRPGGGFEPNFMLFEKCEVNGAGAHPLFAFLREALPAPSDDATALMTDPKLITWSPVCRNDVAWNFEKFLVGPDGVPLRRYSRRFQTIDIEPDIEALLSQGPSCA
Method in brief: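 10 nM GPX1 + cpd, 30 min RT; start w/ 1 mM GSH, 0.5 mM cumene hydroperoxide, 0.5 mM NADPH, 100 nM GR, 0.01% BSA; buffer 50 mM Tris-HCl pH 7.5, 2 mM EDTA, 150 mM NaCl; Fl 340/450, 0 & 15 min.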

[2] = target: Phospholipid hydroperoxide glutathione peroxidase GPX4 (Homo sapiens) (UniProt P36969); experiment: Primary qHTS Assay for Inhibitors of Recombinant Selenoprotein Glutathione Peroxidase 4 (GPX4) (AID 1845192); also: nearly all actives have a fitted effect of over 65% in size; as to activity change, negative = inhibition: series mostly up to about 50 µM
Sequence of Phospholipid hydroperoxide glutathione peroxidase GPX4 (Homo sapiens) (P36969 whole entry, looked up): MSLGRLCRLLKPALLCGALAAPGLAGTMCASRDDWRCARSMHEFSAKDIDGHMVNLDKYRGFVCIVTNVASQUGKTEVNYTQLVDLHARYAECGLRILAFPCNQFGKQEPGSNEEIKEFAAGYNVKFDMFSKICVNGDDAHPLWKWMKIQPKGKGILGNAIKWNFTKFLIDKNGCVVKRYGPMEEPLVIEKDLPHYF
Method in brief: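 NADPH consumption, followed by fluorescence at 340/450 nm between 0 and 15 min, reports GPX4 activity via coupled glutathione reductase (100 nM). Enzyme 200 nM was pre-exposed to compound 30 min; 0.5 mM cumene hydroperoxide and 1 mM GSH served as substrates.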

[3] = target: Luciferin 4-monooxygenase (Photinus pyralis) (UniProt P08659); experiment: Primary firefly luciferase (FLuc) qHTS assay for identification of artifact compounds. (AID 1845220); also: nearly all actives have a fitted effect of over 60% in size; also: potency is read from the fitted curve at half-maximal effect; as to activity change, negative = inhibition: series mostly up to about 54 µM
Method in brief: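 Compounds sat 15 min at room temperature with 10 uM luciferin and 10 uM ATP (pH 7.6 Tris acetate). Firefly luciferase (10 nM final) was then added, and luminescence was read 5 min later. Data normalized to no-enzyme and DMSO controls were Hill-fitted.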

[4] = Primary fluorescence-based thiol-reactive (MSTI) qHTS assay for identification of artifact compounds. (AID 1845221); also: nearly all actives have a fitted effect of over 65% in size; also: potency is read from the fitted curve at half-maximal effect;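 as to activity change, negative = thiol reactive: series mostly up to about 54 µM; thiol-reactive compounds lower the probe fluorescence signal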
Method in brief: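 In PBS pH 7.4 with 2% DMSO, each compound met 4 uM MSTI for one hour at ambient temperature, shielded from light, before fluorescence detection.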

[5] = tested on: Nanoluciferase (engineered Oplophorus gracilirostris luciferase); experiment: Primary Nanoluciferase (NLuc) qHTS assay for identification of artifact compounds. (AID 1845222); also: series mostly up to about 54 µM
Method in brief: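 Luminescence from secreted NLuc (filtered, 1:55-diluted S16 cell medium) read 5 min after Nano-Glo substrate; compounds preincubated 15 min, RT. Hill fits of inhibition normalized to DMSO and no-enzyme.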

[6] = Primary redox qHTS assay for identification of artifact compounds. (AID 1845223)
Method in brief: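 Amplex Red (25 uM) and HRP (250 mU/mL) in HBSS, with compounds for 15 min, then 250 uM DTT for 30 min, room temperature, dark. Fluorescence 525/598 nm read; normalized to DMSO and 10 uM DA3003; Hill fit.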

C=C1CC[C@@H]2[C@](C)(CC[C@H](O)[C@@]2(C)CCC=C(C)C)[C@@H]1Cc1c[nH]c2ccccc12
Potency [1]: inactive
Potency [2]: inactive
Potency [3]: inactive
Potency [4]: inactive
Potency [5]: inactive

CC1=C(C)C(=O)OC(C(C)(O)C2CCC3C4CC=C5CC(OC6OC(COC7OC(CO)C(O)C(O)C7O)C(O)C(O)C6O)CC(O)C5(C)C4CCC32C)C1 (configuration not stated)
Potency [1]: inactive
Potency [2]: inactive
Potency [3]: inactive
Potency [4]: inactive
Potency [5]: inactive

CC(=O)OCC(=O)O[C@@H]1[C@H]2[C@@H](OC(=O)c3ccccc3)[C@@H](C)C[C@]2(O)[C@H](OC(C)=O)C2(C)[C@H]3CC(C)(C)C(=O)[C@@H]3CC1(OC(C)=O)[C@@H]2OC(C)=O (some centres not stated)
Potency [1]: inactive
Potency [2]: inactive
Potency [3]: inactive
Potency [4]: inactive
Potency [5]: inactive

C/C=C/C=C/C(CC(=O)O)Nc1ccc(C=O)cc1 (configuration not stated)
Potency [1]: inactive
Potency [2]: inactive
Potency [3]: 23.9 µM (active)
Potency [4]: 4.74 µM (active)

CC(C)CC1NC(=O)C(C(C)c2ccccc2)NC(=O)C(C(C)C)NC(=O)C(C)NC(=O)CCCNC(=O)C(Cc2c[nH]c3ccccc23)NC(=O)C(C)NC1=O (stereo not drawn) (cyclo([GABA]AV[ξPhe(βξ-Me)]LAW); configuration not given here)
Potency [1]: inactive
Potency [2]: inactive
Potency [3]: inactive

COc1ccc(/C=C/C(=O)O[C@H]2[C@@H]3C=CO[C@@H](O[C@@H]4O[C@H](CO)[C@@H](O)[C@H](O)[C@H]4O)[C@@H]3[C@@]3(CO)O[C@@H]23)cc1O
Potency [1]: inactive
Potency [2]: inactive
Potency [3]: inactive
Potency [4]: 11.6 µM (active)
Potency [5]: inactive

C[C@]12C=CC(=O)C=C1CC[C@@H]1[C@@H]2[C@@H](O)C[C@@]2(C)[C@H]1CC[C@]2(O)C(=O)COC(=O)CCC(=O)O
Potency [1]: inactive
Potency [2]: inactive
Potency [3]: inactive
Potency [4]: inactive
Potency [5]: inactive

CC1CCC2C(C(=O)O)=CC3CC(C)(C)CC132 (configuration not stated)
Potency [1]: inactive
Potency [2]: inactive
Potency [3]: inactive
Potency [4]: 23.8 µM (active)

C=C/C=C/[C@@H]1OC[C@H](/C=C/C=C/C)[C@H]1O
Potency [1]: inactive
Potency [2]: inactive
Potency [3]: inactive
Potency [4]: inactive
Potency [5]: inactive

CCNC(=O)[C@@H]1CCCN1C(=O)[C@H](CCCN=C(N)N)NC(=O)[C@H](CC(C)C)NC(=O)[C@@H](C)NC(=O)[C@H](Cc1ccc(O)cc1)NC(=O)[C@H](CO)NC(=O)[C@H](Cc1c[nH]c2ccccc12)NC(=O)[C@H](Cc1cnc[nH]1)NC(=O)[C@@H]1CCC(=O)N1
Potency [1]: inactive
Potency [2]: inactive
Potency [3]: inactive
Potency [4]: inactive
Potency [5]: inactive

O=C(c1ccc(F)cc1)C1CCN(CCn2c(=O)nc3n(c2=O)CCCC3)CC1
Potency [1]: inactive
Potency [2]: inactive
Potency [3]: inactive
Potency [4]: inactive
Potency [5]: inactive

COC(=O)C1=COC(O[C@@H]2O[C@H](CO)[C@@H](O)[C@H](O)[C@H]2O)/C(=C\COC(=O)c2ccc(OC3OC(CO)C(O)C(O)C3O)c(OC)c2)C1CC(=O)OCCc1ccc(O)cc1 (some centres not stated)
Potency [1]: inactive
Potency [2]: inactive
outcome [3]: inactive [at 11.6 µM]
activity change, negative = thiol reactive [4]: 1.89% [at 11.5 µM]
activity, negative = inhibition [5]: 4.63% [at 11.6 µM]

C[C@@H]1C(=O)O[C@H]2CC34[C@H]5C[C@@H](C(C)(C)C)C36[C@@H](OC(=O)[C@@H]6O)O[C@@]4(C(=O)O5)[C@]21O (some centres not stated)
Potency [1]: inactive
Potency [2]: inactive
Potency [3]: inactive
Potency [4]: inactive
Potency [5]: inactive

C[C@]12CC[C@@H]3c4ccc(O[C@@H]5O[C@H](C(=O)O)[C@@H](O)[C@H](O)[C@H]5O)cc4CC[C@H]3[C@@H]1CCC2=O
Potency [1]: inactive
Potency [2]: inactive
Potency [3]: inactive
Potency [4]: inactive
Potency [5]: inactive
Potency [6]: inactive

CC(CCC1(O)OC2CC3C4CCC5CC(O[C@@H]6O[C@H](CO)[C@@H](O)[C@H](O)[C@H]6O[C@@H]6OC[C@@H](O)[C@H](O)[C@H]6O)C(O)CC5(C)C4CCC3(C)C2C1C)CO[C@@H]1O[C@H](CO)[C@@H](O)[C@H](O)[C@H]1O (some centres not stated)
Potency [1]: inactive
Potency [2]: inactive
activity change, negative = inhibition [3]: 1.24% [at 11.6 µM]
activity change, negative = thiol reactive [4]: -13.7% [at 11.5 µM]
activity, negative = inhibition [5]: 4.39% [at 11.6 µM]

NC(=O)[C@H]1CCCCc2c1[nH]c1ccc(Cl)cc21
Potency [1]: inactive
Potency [2]: inactive
Potency [3]: inactive
Potency [4]: inactive
Potency [5]: inactive

C/C(=C/CCC(CO)C1CCC2(C)C3CCC4C(C)(C)C(OC5OC(CO)C(O)C(O)C5O)CC(O)C45CC35CCC12C)COC1OC(CO)C(O)C(O)C1O (configuration not stated)
Potency [1]: inactive
Potency [2]: inactive
Potency [3]: inactive
Potency [4]: inactive
Potency [5]: inactive

C=C1C(=O)OC2/C=C(\C)CC/C=C(\C(=O)O)CC/C=C(\C)CCC12 (configuration not stated)
Potency [1]: inactive
Potency [2]: inactive
Potency [3]: inactive
Potency [4]: inactive
Potency [5]: inactive
